Laboratory results from PubChem BioAssay.
The source made the active and inactive calls.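 How the source made its calls, unless noted: active means inhibition above 20% together with a positive visual image hit; inconclusive means visual image hit but inhibition not above 20%; inactive means no visual image hit.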

Tests used:
[1] = inhibitors of TNFa-induced NFkB p65 translocation, primary screen, imaging, HUVEC, MLSMR starter and 10KST1 sets (AID 438); conditions: HUVEC TNFa-induced p65 nuclear translocation; cell count: measured here: nuclei count (cytotoxicity indicator), at 2.08 µM unless noted; inhibition: at 2 µM, stronger effect = higher value unless noted;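 further: compound added about 3h40 before a 20 min TNFalpha stimulation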;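 on inhibition: signal is the nuclear over cytoplasmic p65 intensity ratio per well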
[2] = inhibitors of E-selectin induction by TNFa, primary screen, imaging, HUVEC, immunofluorescence, MLSMR starter and 10KST1 sets (AID 487;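 active means visually confirmed hit in the image check and inhibition above 20%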;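 on inhibition: signal is fraction of cell area covered by stained E-selectin grains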;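 on nuclei count: 100% = median nuclei count of all wells on the same plate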); conditions: HUVEC TNFalpha-induced E-selectin immunofluorescence imaging, at 2 µM; inhibition: stronger effect = higher value; nuclei count: measured here: cell number, toxicity
[3] = DUSP6 inhibitors restoring Erk phosphorylation by chemical complementation, primary imaging in DUSP6-transfected HeLa (AID 609;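 active means compounds giving at least 50% inhibition in the cell-based MKP-3 phosphatase rescue imaging test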;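 on inhibition: phospho-Erk level distribution per well compared with pooled transfected vehicle control wells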); conditions: HeLa MKP-3 transfected, phospho-Erk imaging KS statistic, at 10 µM
[4] = target: Dual specificity protein phosphatase 6 (Homo sapiens) (UniProt Q16828); assay: as above; conditions: HeLa MKP-3 transfected, phospho-Erk imaging KS statistic, at 10 µM, stronger effect = higher value
Sequence of Dual specificity protein phosphatase 6 (Homo sapiens) (Q16828 whole entry, looked up): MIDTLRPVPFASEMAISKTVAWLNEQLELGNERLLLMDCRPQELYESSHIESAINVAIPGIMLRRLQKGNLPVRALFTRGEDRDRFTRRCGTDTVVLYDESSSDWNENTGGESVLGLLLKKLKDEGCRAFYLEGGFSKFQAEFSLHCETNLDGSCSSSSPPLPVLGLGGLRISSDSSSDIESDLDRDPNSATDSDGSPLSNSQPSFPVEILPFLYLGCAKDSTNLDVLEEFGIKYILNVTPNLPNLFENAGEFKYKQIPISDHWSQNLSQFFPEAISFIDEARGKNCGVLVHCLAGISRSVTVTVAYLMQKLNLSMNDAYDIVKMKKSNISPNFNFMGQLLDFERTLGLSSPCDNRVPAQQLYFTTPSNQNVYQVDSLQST

[5] = target: Voltage-gated potassium channel subunit beta-2 (Rattus norvegicus) (UniProt P62483); assay: KvBeta enzyme negative modulators, primary screen, biochemical, NADPH fluorescence (AID 622;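 active means fluorescence slope higher than the sample average by over 3 SD, cut at about -0.22 in these data, passing the limit was not always enough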;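 further: slope of raw intensity against log time taken from 70 to 1610 s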); conditions: recombinant KvBeta, 4-cyanobenzaldehyde reduction, at 10 µM, stronger effect = higher value
Sequence of Voltage-gated potassium channel subunit beta-2 (Rattus norvegicus) (P62483 whole entry, looked up): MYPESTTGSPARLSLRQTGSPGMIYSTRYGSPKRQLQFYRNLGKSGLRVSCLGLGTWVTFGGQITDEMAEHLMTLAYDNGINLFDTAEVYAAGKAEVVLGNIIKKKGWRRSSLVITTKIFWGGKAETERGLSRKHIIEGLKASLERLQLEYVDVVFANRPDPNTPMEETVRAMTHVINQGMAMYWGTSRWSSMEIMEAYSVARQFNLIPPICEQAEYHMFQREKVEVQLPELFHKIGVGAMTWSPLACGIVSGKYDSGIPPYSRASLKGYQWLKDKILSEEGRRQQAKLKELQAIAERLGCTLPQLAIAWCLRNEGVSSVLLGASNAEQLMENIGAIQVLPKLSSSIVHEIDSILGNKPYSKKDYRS

[6] = target: Voltage-gated potassium channel subunit beta-2 (Rattus norvegicus) (UniProt P62483); assay: KvBeta positive modulators, primary screen, biochemical, NADPH fluorescence (AID 623;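 active means NADPH fluorescence slope more negative than the mean of all samples by about 3 SD, 99.7% confidence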;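 further: fluorescence intensity change per second fitted from 20 to 320 s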); conditions: Recombinant KvBeta, NADPH fluorescence decrease slope, 10 min; at 10 µM; stronger effect = lower value
[7] = target: Muscarinic acetylcholine receptor M4 (Homo sapiens) (UniProt P08173); assay: compounds altering M4/GIRK thallium flux, either direction, primary screen, M4 allosteric agonist project, cell-based, HEK293 M4/GIRK, BTC-AM (AID 625;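 active means fluorescence slope after compound addition differing from the mean of all tested samples at 99.7% confidence, mostly higher but some lower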;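 further: thallium influx through GIRK channels coupled to M4 in HEK293 cells with BTC-AM dye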); conditions: at 10 µM, actives lie on both sides
Sequence of Muscarinic acetylcholine receptor M4 (Homo sapiens) (P08173 whole entry, looked up): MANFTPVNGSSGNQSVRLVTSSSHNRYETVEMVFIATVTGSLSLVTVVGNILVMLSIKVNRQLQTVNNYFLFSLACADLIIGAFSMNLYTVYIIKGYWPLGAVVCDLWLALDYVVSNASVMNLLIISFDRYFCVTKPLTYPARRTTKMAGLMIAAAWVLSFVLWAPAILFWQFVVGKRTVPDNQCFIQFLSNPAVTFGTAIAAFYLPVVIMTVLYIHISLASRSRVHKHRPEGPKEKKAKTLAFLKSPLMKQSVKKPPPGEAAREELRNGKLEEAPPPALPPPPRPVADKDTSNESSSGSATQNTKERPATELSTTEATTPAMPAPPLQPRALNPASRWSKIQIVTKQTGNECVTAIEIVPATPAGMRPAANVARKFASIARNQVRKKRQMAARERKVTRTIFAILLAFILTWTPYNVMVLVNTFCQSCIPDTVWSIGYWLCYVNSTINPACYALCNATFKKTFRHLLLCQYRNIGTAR

[8] = inhibitors of larval lipid processing in zebrafish, primary screen, whole organism, PED6 fluorescence, gall bladder and intestine (AID 686;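 active means a full or partial loss of lipid-probe fluorescence in the fish gall bladder, intestine or both, judged by eye; inactive means no fluorescence loss, or compound toxic to the fish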;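 further: larvae 5 to 7 days old with five fish per well; signal comes from phospholipase A2 cleavage of quenched PED6 carried via bile; overnight exposure to compound and PED6 before scoring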); conditions: Zebrafish larvae PED6 lipid processing, fluorescence scoring
[9] = inhibitors of Chlamydomonas gravitaxis, primary screen, whole organism, Chlamydomonas reinhardtii, WT vs cilia-less mutant, absorbance, 96-well (AID 463189;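 active means inhibition at or above 50% relative to wild type and mutant plate controls; inactive means inhibition below 50%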;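 further: 0% = wild type cc124 cells in DMSO and 100% = ciliumless bld1 mutant cells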); conditions: OD600 absorbance, 2 days, at 10 µM, stronger effect = higher value
[10] = inhibitors of mutant huntingtin aggregation, primary screen, imaging, exon1htt(103Q)mCFP cells, high-content imaging (AID 483;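 active means visual image review flags a hit and inhibition of aggregation exceeds 20%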;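 further: compound exposure lasted 3 days before fixation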;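 on nuclei count: percent of the per-plate median nuclei count of sample wells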); conditions: exon1htt(103Q)mCFP cell line, aggregate imaging, at 2 µM; inhibition of aggregation: stronger effect = higher value; nuclei count: measured here: cell count, toxicity
[11] = target: Alpha-2C adrenergic receptor (Homo sapiens) (UniProt P18825); assay: modulators of alpha2C/GIRK thallium flux, primary screen, cell-based, HEK293 alpha2C/GIRK1/2 (AID 624;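 active means fluorescence slope after compound addition differing from the mean of all screened samples at 99.7% confidence, in either direction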;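 further: slope of fluorescence ratio to pre-addition baseline per second over 15 to 24 s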); conditions: thallium flux BTC fluorescence, at 10 µM, actives lie on both sides
Sequence of Alpha-2C adrenergic receptor (Homo sapiens) (P18825 whole entry, looked up): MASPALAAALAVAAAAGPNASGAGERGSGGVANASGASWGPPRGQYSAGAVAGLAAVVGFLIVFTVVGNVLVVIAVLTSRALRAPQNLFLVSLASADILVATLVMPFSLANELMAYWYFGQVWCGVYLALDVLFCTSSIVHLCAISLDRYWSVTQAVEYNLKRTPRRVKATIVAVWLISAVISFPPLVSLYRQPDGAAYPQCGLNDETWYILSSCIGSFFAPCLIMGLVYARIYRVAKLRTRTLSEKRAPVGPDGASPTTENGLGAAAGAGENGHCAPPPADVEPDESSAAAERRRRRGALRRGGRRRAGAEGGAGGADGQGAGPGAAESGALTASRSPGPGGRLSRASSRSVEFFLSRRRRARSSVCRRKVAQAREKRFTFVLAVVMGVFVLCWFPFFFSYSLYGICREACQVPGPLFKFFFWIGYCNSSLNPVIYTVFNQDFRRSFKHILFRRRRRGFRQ

[12] = inhibitors of Sendai virus-induced IRF3 signaling, primary screen, TLR/RLR signaling modifier project, cell-based, Sendai virus stimulus, luciferase, 10K MLSCN set (AID 602276;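 active means inhibition at or above 50% at 10 µM; inactive means inhibition below 50%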;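 further: firefly luciferase from ISG56 promoter only with Renilla not read in this screen; 0% = Sendai virus plus DMSO and 100% = medium plus DMSO without virus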); conditions: HEK293 RL24 IRF3 luciferase reporter, at 10 µM, stronger effect = higher value
[13] = inhibitors of poly I:C-induced TLR3 signaling, primary screen, cell-based, poly I:C stimulus, luciferase, 10K MLSCN set (AID 602277;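 active means inhibition of the reporter signal at or above 50%; inactive means inhibition below 50%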); conditions: HEK293-TLR3 RL24 IRF3 luciferase reporter, at 10 µM, stronger effect = higher value
[14] = measured here: cell density z-score
[15] = measured here: nuclear c-Myc green intensity z-score
[16] = measured here: nuclear pErk red intensity z-score, stronger effect = higher value

Structure (SMILES) | cell count [1] | inhibition [1] | inhibition [2] | nuclei count [2] | z-score [3, 14] | z-score [3, 15] | z-score [3, 16] | inhibition [4] | fluorescence slope [5] | NADPH fluorescence slope [6] | fluorescence slope [7] | outcome [8] | inhibition [9] | inhibition of aggregation [10] | nuclei count [10] | slope [11] | inhibition [12] | inhibition [13]
CN(C)CCOC(=O)c1cn(Cc2ccccc2)c2ccccc12 | 639 | -9.5% (inactive) | -111% (inactive) | 182% | 1.72 | -0.185 | -0.202 | -6.06% (inactive) | -0.507 (inactive) | -6.8e-05 (inactive) | 0.00681 (inactive) | inactive | 37% (inactive) | – | – | – | – | –
CCCCNC(=O)Nc1ccc(C(O)(C(=O)OCC)C(F)(F)F)cc1 (configuration not stated) | 688 | -5.9% (inactive) | -16.7% (inactive) | 173% | -0.832 | -1.24 | 1.19 | 3.49% (inactive) | -0.432 (inactive) | -4.2e-05 (inactive) | 0.00537 (inactive) | inactive | 5.22% (inactive) | – | – | – | – | –
CCCCc1nc(N2CCNCC2)c(C#N)c2c1CSC(C)(C)C2 | 519 | -12.8% (inactive) | -143% (inactive) | 135% | 0.415 | -0.261 | 0.643 | 7.42% (inactive) | -0.49 (inactive) | -0.000122 (inactive) | 0.00482 (inactive) | inactive | 55.2% (active) | – | – | – | – | –
Nc1c(C(=O)NCc2ccco2)c2nc3ccccc3nc2n1CCN1CCCCC1 | 676 | 18.1% (inactive) | 50.8% (inactive) | 138% | -0.477 | 2.3 | -0.0288 | -6.06% (inactive) | -0.0963 (inactive) | -2.8e-05 (inactive) | 0.00537 (inactive) | inactive | 131% (active) | – | – | – | – | –
O=C(c1cccs1)C1CN2CCC1CC2 (configuration not stated) | 582 | -15.9% (inactive) | 7.9% (inactive) | 110% | – | – | – | – | -0.485 (inactive) | 3e-05 (inactive) | – | – | – | 1.5% (inactive) | 75.5% | 0.00316 (inactive) | -7.76% (inactive) | 20.7% (inactive)
Cc1ccc(C2SCC(=O)Nc3c2c(=O)[nH]n3C2CCOC(C)(C)C2)cc1 (configuration not stated) | 378 | -0.6% (inactive) | -20.4% (inactive) | 111% | – | – | – | – | -0.37 (inactive) | -3.9e-05 (inactive) | – | – | – | -18.2% (inactive) | 128% | 0.00325 (inactive) | 18% (inactive) | 29.8% (inactive)
CN1CCC(N(C)c2ncnc3ccc(Br)cc23)CC1 | 336 | 5% (inactive) | 42.2% (inactive) | 79.5% | – | – | – | – | -0.606 (inactive) | -3.4e-05 (inactive) | – | – | – | 4.3% (inactive) | 94.9% | 0.00666 (inactive) | 10.9% (inactive) | 23.5% (inactive)
CC(C)(C)P(=O)(c1ccncc1)N1CCCC1 (configuration not stated) | 520 | -2.4% (inactive) | -21% (inactive) | 115% | – | – | – | – | -0.275 (inactive) | -4.3e-05 (inactive) | – | – | – | -2.3% (inactive) | 113% | 0.00562 (inactive) | 14.9% (inactive) | 22.7% (inactive)
COc1ccc(N2CCN(CCCN)CC2)cc1 | 356 | 2.8% (inactive) | -21% (inactive) | 113% | – | – | – | – | -0.603 (inactive) | -1.3e-05 (inactive) | – | – | – | -5.7% (inactive) | 106% | 0.00595 (inactive) | 11.2% (inactive) | 15.4% (inactive)
Cc1cc(OCC(=O)O)c2c3c(c(=O)oc2c1)CCCC3 | 361 | 5.7% (inactive) | -74% (inactive) | 87.1% | – | – | – | – | -0.117 (active) | -1.4e-05 (inactive) | – | – | – | -15% (inactive) | 92.2% | 0.00624 (inactive) | -0.949% (inactive) | -5.67% (inactive)
COc1ccccc1-n1c(O)c(C=NCc2ccc3c(c2)OCO3)c(=O)[nH]c1=O | 758 | -13.8% (inactive) | -117% (inactive) | 124% | – | – | – | – | -0.611 (inactive) | -5.6e-05 (inactive) | – | – | – | -35.1% (inactive) | 121% | 0.00662 (inactive) | 2.15% (inactive) | 9.73% (inactive)
O=C1CC(c2ccccc2)CC(O)=C1C=NCCN1CCN(C(=O)Cc2ccccc2)CC1 (configuration not stated) | 450 | 2.9% (inactive) | -82.2% (inactive) | 115% | – | – | – | – | -0.529 (inactive) | 3.3e-05 (inactive) | – | – | – | 8.6% (inactive) | 92.1% | 0.00558 (inactive) | 17.1% (inactive) | 25.9% (inactive)
Cc1ccccc1NC1=NCCCS1 | 457 | -10.3% (inactive) | 67.8% (inactive) | 74.1% | – | – | – | – | -0.357 (inactive) | -3.1e-05 (inactive) | – | – | – | 29.9% (active) | 83.1% | 0.00361 (inactive) | 0.817% (inactive) | 19% (inactive)
O=C(CN1C2CCC1CC(O)(c1cccnc1)C2)Nc1ccc2c(c1)OCO2 (configuration not stated) | 414 | 7.5% (inactive) | -176% (inactive) | 115% | – | – | – | – | -0.591 (inactive) | 5.6e-07 (inactive) | – | – | – | -3.4% (inactive) | 104% | 0.00303 (inactive) | 15% (inactive) | 22.4% (inactive)
